PubChem BioAssay AID743060 (The Scripps Research Institute Molecular Screening Center, 2013)

Assay: T. brucei methionyl-tRNA synthetase enzyme inhibition – biochemical, radioactivity, round 1, late-stage follow-up (AID 743060)
Conditions: purified enzyme, radiolabel aminoacylation, scintillation, 2 h; at 1 µM; stronger effect = higher value
`O=C(CC(=O)Nc1cccc(Cl)c1)NN=Cc1ccccc1` showed an inhibition of 28.2%.
Work on `Cc1cccc(C(=O)NCCc2nc3ccccc3n2CCOc2ccccc2)c1` yielded an inhibition of 1.66%.
With `CCC(=O)c1cn(CC(=O)Nc2cccc(C(F)(F)F)c2)c2ccccc12` the inhibition was -3.8%.
For `Clc1ccc(-c2nnc(SCc3nc4ccccc4[nH]3)o2)c(Cl)c1`, the inhibition was 75.3%.
`CC(CC(=O)Nc1cccc(Br)c1)=NNC(=O)c1ccc(O)cc1O` gave an inhibition of 36.5%.
`O=C(Cn1cc(C(=O)C2CC2)c2ccccc21)Nc1cccc(C(F)(F)F)c1` gave an inhibition of 3.65%.
`CCCCCCCCCC1NC(C(=O)O)Cc2c1[nH]c1ccccc21` (stereo not given) showed an inhibition of 64.7%.
With `CCCCn1c(CCNC(=O)c2ccc(F)cc2)nc2ccccc21` the inhibition was 4.87%.
With `O=C(CCC(=O)Nc1cccc([N+](=O)[O-])c1)NN=Cc1cccs1` the inhibition was 6.25%.
Work on `O=C(NCc1nc2ccccc2[nH]1)C1=C[C@H](c2ccc(Br)cc2)C[C@H](OCCCCO)O1` yielded an inhibition of 51.6%.
`CN(Cc1cc(Cl)cc(Cl)c1)[C@H]1C[C@H]2c3[nH]c4ccccc4c3CCN2C(=O)[C@H]1CO` gave an inhibition of 95.1%.
With `O=C(C[C@H]1C(=O)N(Cc2ccccc2)C[C@@H]1c1ccc(Br)cc1)Nc1ccc(Br)cc1` the inhibition was 55.7%.
With `Brc1cnc2nc(SCc3nc4ccccc4[nH]3)[nH]c2c1` the inhibition was 23.7%.
In the case of `O=C(CC=NOCc1ccc([N+](=O)[O-])cc1)Nc1ccc(Br)cc1`, the inhibition was 32.2%.
Work on `CC(=O)N(CCc1ccccc1)C1CC(=O)N(c2ccc(Cl)cc2)C1=O` (stereo not given) yielded an inhibition of -16.2%.
`O=C(NCCc1nc2ccccc2[nH]1)c1ccc(Cl)c([N+](=O)[O-])c1` showed an inhibition of 89.8%.
`CCN(CC)C(=O)C(=O)c1cn(CC(=O)N(CC)c2ccccc2)c2ccccc12` showed an inhibition of -3.75%.
Compound `CCc1ccc2[nH]c3nc(SCC(=O)NCc4cccc(OC)c4)nnc3c2c1` has an inhibition of 4.75%.
For `CCN(CC)C(=O)C(=O)c1cn(CC(=O)Nc2ccccc2OC)c2ccccc12`, the inhibition was -7.03%.
`COc1ccc(NC(=O)C2CC(=O)n3c(nc4ccccc43)N2)cc1` (stereo not given) gave an inhibition of -18.5%.
Compound `CCO[C@H]1OC(C(=O)NCc2nc3ccccc3[nH]2)=C[C@@H](c2ccc(Br)cc2)[C@@H]1CCCO` has an inhibition of 0.88%.
With `O=C1CC(N(CCc2ccccc2)C(=S)Nc2ccccc2)C(=O)N1c1ccc(Br)cc1` (stereo not given) the inhibition was 84.2%.
Work on `CNC(=S)N(CCc1ccccc1)C1CC(=O)N(c2ccc(Br)cc2)C1=O` (stereo not given) yielded an inhibition of 96.6%.
Work on `O=C(NCCc1nc2ccccc2[nH]1)c1ccc(Cl)cc1Cl` yielded an inhibition of 61.9%.
Work on `C[C@H](O)[C@@H]1C(=O)N2CCc3c([nH]c4ccccc34)[C@@H]2C[C@@H]1N(C)Cc1ccc2c(c1)OCO2` yielded an inhibition of 1.98%.
In the case of `O=C(Cn1cnc2ccccc21)Nc1cccc([N+](=O)[O-])c1`, the inhibition was 44.9%.
For `Cn1c(CCNC(=O)c2ccc(Cl)cc2)nc2ccccc21`, the inhibition was 10.9%.
`CCN(C(=O)Cn1cc(C(=O)C(=O)N2CCOCC2)c2ccccc21)c1ccccc1` gave an inhibition of -19.2%.
`CCN(CC)C(=O)C(=O)c1cn(CC(=O)N2CCCc3ccccc32)c2ccccc12` showed an inhibition of -9.56%.
Work on `CC(C)(C)[C@H]1C=C(C(=O)NCc2nc3ccccc3[nH]2)O[C@@H](OCc2ccc(CO)cc2)C1` yielded an inhibition of 21.6%.
`Cc1ccc(C(=O)NCCc2nc3ccccc3[nH]2)cc1C` gave an inhibition of -10.8%.
`Cc1ccc(C(=O)NCCc2nc3ccccc3[nH]2)cc1[N+](=O)[O-]` showed an inhibition of 35.7%.
Compound `O=C(Cn1cc(C(=O)C(=O)N2CCOCC2)c2ccccc21)NCC1CCCO1` (stereo not given) has an inhibition of -3.8%.
`COc1ccc2[nH]c3nc(SCC(=O)Nc4ccc5c(c4)OCO5)nnc3c2c1` showed an inhibition of 63.4%.
`O=C(NCCc1nc2ccccc2[nH]1)c1c(F)cccc1F` gave an inhibition of 2.62%.
